Experimental findings from PubChem BioAssay (EPA / NIEHS) are described below.

Calls of active or inactive are those of the source. The calls were made as follows, unless noted: active = hit-call score of the fitted dose curve at least 0.9, where 1 is the maximum; inactive = score below 0.9.

Estrogen receptor (Homo sapiens), sequence (P03372 whole entry, looked up): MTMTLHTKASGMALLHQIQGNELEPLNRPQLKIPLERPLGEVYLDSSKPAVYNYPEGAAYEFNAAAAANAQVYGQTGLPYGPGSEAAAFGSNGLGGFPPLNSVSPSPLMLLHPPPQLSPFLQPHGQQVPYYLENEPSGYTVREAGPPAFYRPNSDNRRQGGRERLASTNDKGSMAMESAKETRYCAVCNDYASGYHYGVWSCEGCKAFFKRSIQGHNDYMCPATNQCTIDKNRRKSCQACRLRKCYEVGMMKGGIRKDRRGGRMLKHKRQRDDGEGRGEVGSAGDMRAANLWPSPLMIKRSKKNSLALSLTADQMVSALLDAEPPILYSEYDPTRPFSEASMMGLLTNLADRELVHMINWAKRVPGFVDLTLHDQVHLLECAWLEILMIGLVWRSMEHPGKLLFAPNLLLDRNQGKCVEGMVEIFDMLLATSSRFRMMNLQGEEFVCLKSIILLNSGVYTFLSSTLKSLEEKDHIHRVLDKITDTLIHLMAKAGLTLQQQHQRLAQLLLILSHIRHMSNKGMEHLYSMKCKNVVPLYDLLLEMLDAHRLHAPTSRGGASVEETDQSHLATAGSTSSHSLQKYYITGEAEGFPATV

One assay has as its target Estrogen receptor (Homo sapiens) (UniProt P03372). Briefly: OT_ERa_GFPERaERE_0480: Odyssey Thera (OT) 8-hour HeLa Transcription Induction Assay for Estrogen Receptor (AID 2283381). An outline of the steps: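 HeLa cells dosed with compound and imaged by fluorescence microscopy at 8 h; GFP induction from an ERE reporter quantified by high-content image analysis and fitted as gain of signal against DMSO baseline.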
`CCCCCCCCCCCC(=O)N(C)CC(=O)O`: the molecule was classed as inactive.
Broadly, the AC50 is the concentration giving half of the maximal activity seen. In the case of `O=C(O)/C=C/c1ccccc1`, the AC50 was 23.4 µM (active).
`CCC(C)(O)CCCC(C)C` (stereo not drawn): the outcome was inactive.
For the molecule `CC1=CC=C(C(C)C)CC1`, the AC50 was 23.6 µM (active).
Turning to `CCCC=C(C=O)CC`, the molecule was classed as inactive.
For `O=C(OCCc1ccccc1)c1ccccc1`, the molecule was called inactive.
On the same count and under the same terms, the entry for `C[Si]1(C)O[Si](C)(C)O[Si](C)(C)O[Si](C)(C)O[Si](C)(C)O1` is “inactive”; for `CC12CCC(CC1)C(C)(C)O2` it is “inactive”.
On the same count and under the same terms, the entry for `Fc1ccc(Br)cc1` is “inactive”.
Still for that read-out and setting: the result for `CCCCCCCO` reads “inactive”.
With `Nc1ccc(C(=O)O)cc1`, the call was inactive.
Regarding `CCCCNS(=O)(=O)c1ccccc1`, the outcome was inactive.
On to `O=C(Nc1ccccc1)c1cc(Cl)ccc1O`, for which the molecule was classed as inactive.
For `O=C(O)CCC(=O)O`, the molecule was called inactive.
As to `CN(C)c1ccc2nc3ccc(=[N+](C)C)cc-3sc2c1`, the AC50 was 40.6 µM (active).
Consider `CC1=NN(c2ccc(S(=O)(=O)O)cc2)C(=O)C1N=Nc1ccccc1` (stereo not drawn), for which the molecule was called inactive.
Same read-out and setting: the entry for `CCCCCC(=O)OCC` is “inactive”; for `CCCCNS(=O)(=O)c1ccc(C)cc1` it is “inactive”.
Same read-out and setting: the entry for `O=C(Oc1ccccc1)c1ccccc1O` is “inactive”.
Consider `C=C(C)C1CC=C(C)CC1` (stereo not drawn), for which the outcome was inactive.
With `COC(=O)c1ccccc1C`, the molecule was called inactive.
Still for that read-out and setting: the entry for `CC1=CCC2CC1C2(C)C` (stereo not drawn) is “inactive”.
For the molecule `CCCCCCCCCC[N+](C)(CCCCCCCCCC)CCC[Si](OC)(OC)OC`, the AC50 is 24.1 µM (active).
On to `CCOC(=O)c1ccc(C)cc1`, for which the outcome was inactive.
On the same count and under the same terms, the result for `CC1(C)[C@@H]2CC[C@@]1(C)C(=O)C2` reads “inactive”; that for `Oc1ccccc1Cc1ccccc1O`, “inactive”.
On the same count and under the same terms, the result for `CCCCCCO` reads “inactive”; that for `C1CNCCN1`, “inactive”; that for `CCCCc1ccc(Cl)cc1`, “inactive”.
On the same count and under the same terms, the entry for `CCCCCC[C@@H](O)C/C=C\CCCCCCCC(=O)OCC(O)CO` (stereo partly drawn) is “inactive”.
As for `CCCCCCC=O`, the result was inactive.
Same read-out and setting: the result for `CC(C)(C)N` reads “inactive”; that for `CC(=O)c1ccccc1O`, “inactive”; that for `O=C(O)CC(C(=O)O)S(=O)(=O)O` (stereo not drawn), “inactive”.

A further assay shares this target. Briefly: OT_ERa_GFPERaERE_0120: Odyssey Thera (OT) 2-hour HeLa Transcription Induction Assay for Estrogen Receptor (AID 2283382; active = hit-call score of the fitted dose curve at least 0.9, where 1 is the maximum). An outline of the steps: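 HeLa cells were dosed with test chemical and read 2 hours later for GFP-ERα/ERE-linked fluorescent protein induction by fluorescence microscopy. Gain-of-signal was fitted relative to DMSO baseline, quantified by high content image analysis.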
Consider `CCCCCCCCCCCC(=O)N(C)CC(=O)O`, for which the molecule was called inactive.
In the case of `O=C(O)/C=C/c1ccccc1`, the molecule was classed as inactive.
Turning to `CCC(C)(O)CCCC(C)C` (stereo not drawn), the molecule was called inactive.
For the molecule `CC1=CC=C(C(C)C)CC1`, the AC50 is 23.8 µM (active).
With `CCCC=C(C=O)CC`, the outcome was inactive.
Still for that read-out and setting: the entry for `O=C(OCCc1ccccc1)c1ccccc1` is “inactive”.
The same measure, in the same setting: the entry for `C[Si]1(C)O[Si](C)(C)O[Si](C)(C)O[Si](C)(C)O[Si](C)(C)O1` is “inactive”; for `CC12CCC(CC1)C(C)(C)O2` it is “inactive”.
The same measure, in the same setting: the result for `Fc1ccc(Br)cc1` reads “inactive”.
For the molecule `CCCCCCCO`, the call was inactive.
The same measure, in the same setting: the entry for `Nc1ccc(C(=O)O)cc1` is “inactive”.
The same measure, in the same setting: the entry for `CCCCNS(=O)(=O)c1ccccc1` is “inactive”; for `O=C(Nc1ccccc1)c1cc(Cl)ccc1O` it is “inactive”; for `O=C(O)CCC(=O)O` it is “inactive”.
With `CN(C)c1ccc2nc3ccc(=[N+](C)C)cc-3sc2c1`, the AC50 is 28.2 µM (active).
Take `CC1=NN(c2ccc(S(=O)(=O)O)cc2)C(=O)C1N=Nc1ccccc1` (stereo not drawn): the molecule was called inactive.
As for `CCCCCC(=O)OCC`, the result was inactive.
Same read-out and setting: the entry for `CCCCNS(=O)(=O)c1ccc(C)cc1` is “inactive”.
Turning to `O=C(Oc1ccccc1)c1ccccc1O`, the call was inactive.
Still for that read-out and setting: the entry for `C=C(C)C1CC=C(C)CC1` (stereo not drawn) is “inactive”.
On the same count and under the same terms, the entry for `COC(=O)c1ccccc1C` is “inactive”; for `CC1=CCC2CC1C2(C)C` (stereo not drawn) it is “inactive”.
Take `CCCCCCCCCC[N+](C)(CCCCCCCCCC)CCC[Si](OC)(OC)OC`: the AC50 is 81.9 µM (active).
As to `CCOC(=O)c1ccc(C)cc1`, the molecule was called inactive.
For `CC1(C)[C@@H]2CC[C@@]1(C)C(=O)C2`, the call was inactive.
Still for that read-out and setting: the result for `Oc1ccccc1Cc1ccccc1O` reads “inactive”.
The same measure, in the same setting: the result for `CCCCCCO` reads “inactive”.
Still for that read-out and setting: the result for `C1CNCCN1` reads “inactive”; that for `CCCCc1ccc(Cl)cc1`, “inactive”; that for `CCCCCC[C@@H](O)C/C=C\CCCCCCCC(=O)OCC(O)CO` (stereo partly drawn), “inactive”.
For the molecule `CCCCCCC=O`, the call was inactive.
Same read-out and setting: the result for `CC(C)(C)N` reads “inactive”; that for `CC(=O)c1ccccc1O`, “inactive”.
On the same count and under the same terms, the result for `O=C(O)CC(C(=O)O)S(=O)(=O)O` (stereo not drawn) reads “inactive”.
